Source: the supplement of paper PMC6555819

Tests used:
Test in all cases: PBM binding z-score (relative to random genomic background probes); higher = stronger binding; sequences stand for … in GC…GCGATTGACAGCGTAGAATGAAGG
[1] = tested on: FXR:RXRa (NR concentration 270 nM, RXRa partner concentration 90 nM)
How it was run: (§1)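 The probes on custom Agilent 4×180K protein-binding microarrays were double-stranded, with 34-nt variable regions bearing direct-repeat seeds, single-nucleotide variants, half-site ablations and random human genomic background sequences. Incubation lasted 1 h with ligand-free nuclear receptor dimers in PBS pH 7.4, 2% milk, 0.02% Triton X-100, 1 mM DTT, 0.2 mg/mL BSA and 0.4 mg/ml salmon testes DNA. Antibodies against each partner (one per run) detected bound dimers, and fluorescence scans were regression-normalized. Binding z-scores take the random background probes as reference.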

[2] = tested on: LXRa:RXRa (NR concentration 270 nM, RXRa partner concentration 90 nM)
How it was run: as §1

[3] = tested on: LXRa homodimer (NR concentration 270 nM)
How it was run: as §1

[4] = tested on: LXRb:RXRa (NR concentration 270 nM, RXRa partner concentration 90 nM)
How it was run: as §1

[5] = tested on: LXRb homodimer (NR concentration 270 nM)
How it was run: as §1

[6] = tested on: PPARa:RXRa (NR concentration 270 nM, RXRa partner concentration 90 nM)
How it was run: as §1

[7] = tested on: PPARg:RXRa (NR concentration 180 nM, RXRa partner concentration 90 nM)
How it was run: as §1

[8] = tested on: PPARg:RXRa 270nM:90nM, anti-RXR (NR concentration 270 nM, RXRa partner concentration 90 nM)
How it was run: as §1

[9] = tested on: PPARg:RXRa 30nM:10nM, anti-RXR (NR concentration 30 nM, RXRa partner concentration 10 nM)
How it was run: as §1

[10] = tested on: PPARg:RXRa 90nM:30nM, anti-RXR (NR concentration 90 nM, RXRa partner concentration 30 nM)
How it was run: as §1

[11] = tested on: PPARg:RXRa DBDmut IVT, anti-RXR (DBD mutation: RXRa K156A/R161A, NR concentration 270 nM, RXRa partner concentration 90 nM)
How it was run: as §1

[12] = tested on: PPARg:RXRa IVT, anti-PPARg (NR concentration 270 nM, RXRa partner concentration 90 nM)
How it was run: as §1

[13] = tested on: PPARg DBDmut:RXRa IVT, anti-PPARg (DBD mutation: PPARg1 K132A/R137A, NR concentration 270 nM, RXRa partner concentration 90 nM)
How it was run: as §1

[14] = tested on: PPARg DBDmut IVT, anti-PPARg (DBD mutation: PPARg1 K132A/R137A, NR concentration 270 nM)
How it was run: as §1

[15] = tested on: PPARg homodimer (NR concentration 180 nM)
How it was run: as §1

[16] = tested on: PXR:RXRa (NR concentration 270 nM, RXRa partner concentration 90 nM)
How it was run: as §1

[17] = tested on: PXR homodimer (NR concentration 270 nM)
How it was run: as §1

[18] = tested on: RARa:RXR (NR concentration 270 nM, RXRa partner concentration 90 nM)
How it was run: as §1

[19] = tested on: RARa homodimer (NR concentration 270 nM)
How it was run: as §1

[20] = tested on: RARb:RXRa (NR concentration 270 nM, RXRa partner concentration 90 nM)
How it was run: as §1

| Sequence | PBM binding z-score [1] | PBM binding z-score [2] | PBM binding z-score [3] | PBM binding z-score [4] | PBM binding z-score [5] | PBM binding z-score [6] | PBM binding z-score [7] | PBM binding z-score [8] | PBM binding z-score [9] | PBM binding z-score [10] | PBM binding z-score [11] | PBM binding z-score [12] | PBM binding z-score [13] | PBM binding z-score [14] | PBM binding z-score [15] | PBM binding z-score [16] | PBM binding z-score [17] | PBM binding z-score [18] | PBM binding z-score [19] | PBM binding z-score [20] |
| --- | --- | --- | --- | --- | --- | --- | --- | --- | --- | --- | --- | --- | --- | --- | --- | --- | --- | --- | --- | --- |
| GTACCAAGTTGAATAGGTCGTTGATGAGTAGGCG | 0.0295 | 0.289 | -0.317 | 0.163 | -0.262 | 0.893 | 0.208 | 0.125 | -0.197 | -0.278 | -0.264 | 0.17 | 0.192 | 0.767 | 0.638 | 0.225 | 0.216 | 0.609 | 0.578 | 0.926 |
| ATCGAAAGGTCGTAAGGTGAGTATACAGAAAGGC | 4.53 | 3.79 | 0.462 | 2.98 | 0.6 | 4.62 | 3.45 | 3.46 | 1.6 | 2.5 | 0.287 | 2.13 | 1.43 | 1.06 | 2.31 | 2.96 | 0.735 | 4.21 | 0.848 | 3.72 |
| ACCTCTAGGTAACAAGTTCAGTGAAAGAGAGGAC | 0.245 | 0.295 | 0.188 | 0.426 | -0.0173 | 1.02 | 1.18 | 1.5 | 0.452 | 1.29 | 3.28 | 2.07 | 0.823 | 0.266 | 0.609 | 1.57 | 1.32 | 0.59 | -0.291 | 1.51 |
| CGTCCAAGGTCAAAGGTCTGTGAAGAGATGACGG | 7.64 | 5.46 | 1.27 | 4.26 | 0.554 | 5.87 | 7.08 | 6.81 | 4.47 | 6.48 | 3.5 | 4.39 | 1 | 0.0198 | 3.15 | 4.82 | 1.13 | 6.06 | 0.626 | 5.4 |
| ACTAGCAGGCCAAGTTTGGGTCACTCAAACAAAG | 0.133 | 0.0719 | -0.339 | 0.663 | -0.95 | 1.49 | 0.094 | 0.413 | -0.485 | 0.0599 | 1.09 | 1.22 | -0.627 | -1.37 | 0.284 | 0.859 | -0.237 | 1.45 | -0.797 | 1.83 |
| ATCGAAAGGTCGACGAGGTGAATATACACCGTTT | 5.37 | 3.82 | 0.162 | 3.31 | 0.511 | 4.54 | 3.21 | 3.62 | 1.4 | 2.47 | 0.98 | 2.07 | 1.87 | 0.44 | 2.04 | 3.88 | 1.24 | 4.49 | 1.02 | 3.94 |
| TCTCGGAGGACACGAAAGGTCAAAGCTCGACATC | 4.46 | 5.45 | 6.31 | 4.92 | 0.987 | 4.72 | 2.15 | 3.75 | 2.79 | 3.33 | 1.72 | 2.11 | -0.166 | -0.0155 | 3.27 | 5.39 | 1.21 | 5.48 | 1.41 | 4.55 |
| TTACCAAGGTGAGCTGAGGTCGTTGTTCCAACTC | 1.49 | 1.3 | -0.412 | 0.784 | -1.32 | 1.75 | -0.301 | 1.01 | -0.393 | 0.445 | 1.27 | 2.01 | -0.911 | -0.688 | -0.161 | 5 | 0.345 | 2.16 | -0.978 | 1.79 |
| CCAGACAGGTGAGAAGGTAACTCGGCCTCGATTA | -0.0113 | 0.14 | -0.0117 | -0.138 | -0.518 | 0.585 | 0.364 | 0.533 | -0.307 | 0.171 | 1.02 | 0.832 | -0.526 | -1.05 | 0.472 | -0.382 | -0.139 | -0.0873 | 0.15 | 0.513 |
| CGAACTAGGTCATTGACAGGACAGTGACTAGTAA | 4.31 | 2.96 | 0.385 | 1.79 | 0.0478 | 4.71 | 7.47 | 6.11 | 3.43 | 5.59 | 8.03 | 8.27 | 2.04 | 1.38 | 0.886 | 1.81 | 0.0529 | 2.44 | 0.0227 | 3.58 |
| CGTCCAAGTTCAAAGGTCAGTGAAGAGATGACGG | 6.81 | 5.86 | 2.94 | 4.98 | 1.4 | 5.95 | 6.58 | 6.54 | 4.28 | 6.22 | 0.396 | 2.79 | 0.887 | 0.712 | 4.76 | 6.79 | 4.04 | 7.83 | 2.04 | 5.11 |
| ATCTCTAGGTCAAGTTCAGTGAAAGATCGATAGA | 5.11 | 5.65 | 4.79 | 3.98 | 3.26 | 4.74 | 5.82 | 5.4 | 2.79 | 4.77 | 6.76 | 6.5 | 2.13 | 1.61 | 2.41 | 3.45 | 2.13 | 3.16 | 1.74 | 4.55 |
| ATATGTAGGTTAAGGGTCATTCGGGTTGGTTCGC | 5.36 | 4.83 | 3.47 | 4.62 | 1.81 | 6.53 | 12.2 | 10.3 | 11.7 | 12.2 | 7.7 | 8.1 | 6.59 | 4.92 | 8.66 | 6.02 | 3.75 | 6.67 | 3.12 | 3.43 |
| CAAACTAGGTCAAAGTTCAAAGTCGAGCCAACCA | 7.56 | 6.56 | 5.94 | 5.99 | 2.08 | 7.43 | 13.3 | 10.7 | 12.3 | 12.8 | 8.26 | 8.92 | 2.7 | 3.37 | 3.22 | 6.38 | 5.12 | 7.88 | 1.43 | 5.27 |
